Measured values published in ChEMBL document CHEMBL1961873, “Compounds: GSK PKIS; Assays: Nanosyn kinase panel” (2012).

Legend:
[1] = target: Leukocyte tyrosine kinase receptor (Homo sapiens) (UniProt P29376); conditions: at 1 µM;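 note: each value is the mean inhibition of LTK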
[2] = target: Tyrosine-protein kinase Lyn (Homo sapiens) (UniProt P07948); conditions: at 0.1 µM
[3] = target: Tyrosine-protein kinase Lyn (Homo sapiens) (UniProt P07948); conditions: at 1 µM
[4] = target: Tyrosine-protein kinase Lyn (Homo sapiens) (UniProt P07948); conditions: at 0.1 µM; remark: listed apart in the source
[5] = target: Tyrosine-protein kinase Lyn (Homo sapiens) (UniProt P07948); conditions: at 1 µM; remark: listed apart in the source
[6] = target: T1, Tyrosine-protein kinase Mer (Homo sapiens) (UniProt Q12866); conditions: at 0.1 µM
T1 sequence (whole entry): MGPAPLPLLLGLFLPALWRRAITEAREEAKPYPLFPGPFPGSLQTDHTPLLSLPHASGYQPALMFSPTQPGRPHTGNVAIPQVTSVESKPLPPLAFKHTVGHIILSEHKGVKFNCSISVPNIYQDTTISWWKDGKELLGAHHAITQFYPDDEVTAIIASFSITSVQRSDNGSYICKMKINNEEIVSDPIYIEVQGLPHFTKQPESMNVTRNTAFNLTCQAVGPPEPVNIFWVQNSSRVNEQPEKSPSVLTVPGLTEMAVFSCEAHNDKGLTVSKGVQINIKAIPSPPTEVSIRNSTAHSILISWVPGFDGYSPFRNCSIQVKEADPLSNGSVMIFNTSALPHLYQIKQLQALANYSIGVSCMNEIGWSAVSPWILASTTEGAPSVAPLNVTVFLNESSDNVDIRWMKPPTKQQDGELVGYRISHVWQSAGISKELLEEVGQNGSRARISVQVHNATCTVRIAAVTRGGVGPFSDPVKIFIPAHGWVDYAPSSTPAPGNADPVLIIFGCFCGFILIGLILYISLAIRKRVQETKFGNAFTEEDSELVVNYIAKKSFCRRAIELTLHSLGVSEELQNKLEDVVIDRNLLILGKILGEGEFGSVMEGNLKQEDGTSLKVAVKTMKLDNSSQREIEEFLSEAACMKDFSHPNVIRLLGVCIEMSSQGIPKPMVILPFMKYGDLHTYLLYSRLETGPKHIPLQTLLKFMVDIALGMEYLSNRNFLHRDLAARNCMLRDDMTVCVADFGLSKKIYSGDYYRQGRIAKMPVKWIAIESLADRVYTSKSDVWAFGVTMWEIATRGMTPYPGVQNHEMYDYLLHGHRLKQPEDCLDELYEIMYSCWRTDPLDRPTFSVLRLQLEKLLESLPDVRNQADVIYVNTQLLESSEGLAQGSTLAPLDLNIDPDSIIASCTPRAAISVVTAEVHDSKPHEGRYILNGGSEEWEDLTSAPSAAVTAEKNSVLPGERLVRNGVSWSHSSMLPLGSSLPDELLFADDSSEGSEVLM

[7] = target: T1, Tyrosine-protein kinase Mer (Homo sapiens); conditions: at 1 µM
[8] = target: Hepatocyte growth factor receptor (Homo sapiens) (UniProt P08581); conditions: at 0.1 µM
Sequence of Hepatocyte growth factor receptor (Homo sapiens) (P08581 whole entry): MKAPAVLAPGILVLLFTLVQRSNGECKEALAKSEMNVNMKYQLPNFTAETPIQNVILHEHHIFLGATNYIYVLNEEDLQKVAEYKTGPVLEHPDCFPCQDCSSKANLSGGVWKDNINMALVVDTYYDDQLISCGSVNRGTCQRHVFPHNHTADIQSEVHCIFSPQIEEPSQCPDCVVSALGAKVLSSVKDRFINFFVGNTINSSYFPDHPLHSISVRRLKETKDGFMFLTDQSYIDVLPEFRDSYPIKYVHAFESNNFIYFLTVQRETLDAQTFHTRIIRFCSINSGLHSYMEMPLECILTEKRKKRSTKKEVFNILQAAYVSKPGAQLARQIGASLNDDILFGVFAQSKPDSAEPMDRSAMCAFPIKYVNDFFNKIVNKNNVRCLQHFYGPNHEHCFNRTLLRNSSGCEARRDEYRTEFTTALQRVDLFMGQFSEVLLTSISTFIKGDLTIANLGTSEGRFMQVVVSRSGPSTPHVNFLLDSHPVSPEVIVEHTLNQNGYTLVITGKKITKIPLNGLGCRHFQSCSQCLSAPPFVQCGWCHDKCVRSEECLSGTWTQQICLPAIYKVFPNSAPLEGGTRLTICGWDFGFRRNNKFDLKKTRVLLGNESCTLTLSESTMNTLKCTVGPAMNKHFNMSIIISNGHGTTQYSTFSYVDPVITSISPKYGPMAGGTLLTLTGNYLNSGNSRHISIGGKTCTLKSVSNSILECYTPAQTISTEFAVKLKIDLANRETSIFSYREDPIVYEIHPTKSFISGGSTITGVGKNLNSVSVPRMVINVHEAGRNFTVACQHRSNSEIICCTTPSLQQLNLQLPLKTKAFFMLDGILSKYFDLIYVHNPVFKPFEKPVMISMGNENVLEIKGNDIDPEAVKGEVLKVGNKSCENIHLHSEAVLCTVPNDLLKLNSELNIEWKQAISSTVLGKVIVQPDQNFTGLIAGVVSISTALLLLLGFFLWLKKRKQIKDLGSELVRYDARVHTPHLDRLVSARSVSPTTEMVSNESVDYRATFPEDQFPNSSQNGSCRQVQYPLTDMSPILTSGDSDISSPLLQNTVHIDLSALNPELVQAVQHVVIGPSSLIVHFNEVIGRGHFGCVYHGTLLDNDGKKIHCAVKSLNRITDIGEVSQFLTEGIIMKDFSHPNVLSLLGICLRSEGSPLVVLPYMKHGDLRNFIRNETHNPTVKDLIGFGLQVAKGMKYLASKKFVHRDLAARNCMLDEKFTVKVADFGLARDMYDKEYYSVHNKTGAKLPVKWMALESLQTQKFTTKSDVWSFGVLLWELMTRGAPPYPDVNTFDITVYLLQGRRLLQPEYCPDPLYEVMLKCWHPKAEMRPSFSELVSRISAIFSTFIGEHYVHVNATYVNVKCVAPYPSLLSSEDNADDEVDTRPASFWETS

[9] = target: Hepatocyte growth factor receptor (Homo sapiens) (UniProt P08581); conditions: at 1 µM
[10] = target: T2, Muscle, skeletal receptor tyrosine-protein kinase (Homo sapiens) (UniProt O15146); conditions: at 0.1 µM;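 note: values are mean inhibition of MuSK from the GSK PKIS kinase screening panel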
T2 sequence (whole entry): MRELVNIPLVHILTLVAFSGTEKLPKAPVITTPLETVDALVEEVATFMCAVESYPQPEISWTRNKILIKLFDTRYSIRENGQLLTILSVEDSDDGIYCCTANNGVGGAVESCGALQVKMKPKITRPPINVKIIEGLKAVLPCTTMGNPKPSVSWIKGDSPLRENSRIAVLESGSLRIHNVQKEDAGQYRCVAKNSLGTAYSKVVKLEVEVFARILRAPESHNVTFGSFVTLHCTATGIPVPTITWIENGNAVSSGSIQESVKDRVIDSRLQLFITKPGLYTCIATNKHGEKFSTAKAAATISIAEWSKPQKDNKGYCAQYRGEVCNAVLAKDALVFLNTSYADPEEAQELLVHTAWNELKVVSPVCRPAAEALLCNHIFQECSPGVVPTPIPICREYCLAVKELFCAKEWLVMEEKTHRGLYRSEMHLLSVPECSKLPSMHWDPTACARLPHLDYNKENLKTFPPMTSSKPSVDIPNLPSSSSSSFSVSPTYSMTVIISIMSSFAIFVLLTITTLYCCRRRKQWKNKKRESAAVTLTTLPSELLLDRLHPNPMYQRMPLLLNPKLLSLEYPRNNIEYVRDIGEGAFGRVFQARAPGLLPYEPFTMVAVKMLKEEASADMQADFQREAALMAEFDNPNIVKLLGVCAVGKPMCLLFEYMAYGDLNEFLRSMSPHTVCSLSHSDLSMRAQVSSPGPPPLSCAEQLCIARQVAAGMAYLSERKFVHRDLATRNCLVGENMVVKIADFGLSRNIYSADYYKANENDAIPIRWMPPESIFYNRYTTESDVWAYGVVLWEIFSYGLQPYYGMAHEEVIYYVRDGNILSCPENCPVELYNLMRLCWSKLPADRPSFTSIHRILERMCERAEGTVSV

Sequence of Leukocyte tyrosine kinase receptor (Homo sapiens) (P29376 whole entry): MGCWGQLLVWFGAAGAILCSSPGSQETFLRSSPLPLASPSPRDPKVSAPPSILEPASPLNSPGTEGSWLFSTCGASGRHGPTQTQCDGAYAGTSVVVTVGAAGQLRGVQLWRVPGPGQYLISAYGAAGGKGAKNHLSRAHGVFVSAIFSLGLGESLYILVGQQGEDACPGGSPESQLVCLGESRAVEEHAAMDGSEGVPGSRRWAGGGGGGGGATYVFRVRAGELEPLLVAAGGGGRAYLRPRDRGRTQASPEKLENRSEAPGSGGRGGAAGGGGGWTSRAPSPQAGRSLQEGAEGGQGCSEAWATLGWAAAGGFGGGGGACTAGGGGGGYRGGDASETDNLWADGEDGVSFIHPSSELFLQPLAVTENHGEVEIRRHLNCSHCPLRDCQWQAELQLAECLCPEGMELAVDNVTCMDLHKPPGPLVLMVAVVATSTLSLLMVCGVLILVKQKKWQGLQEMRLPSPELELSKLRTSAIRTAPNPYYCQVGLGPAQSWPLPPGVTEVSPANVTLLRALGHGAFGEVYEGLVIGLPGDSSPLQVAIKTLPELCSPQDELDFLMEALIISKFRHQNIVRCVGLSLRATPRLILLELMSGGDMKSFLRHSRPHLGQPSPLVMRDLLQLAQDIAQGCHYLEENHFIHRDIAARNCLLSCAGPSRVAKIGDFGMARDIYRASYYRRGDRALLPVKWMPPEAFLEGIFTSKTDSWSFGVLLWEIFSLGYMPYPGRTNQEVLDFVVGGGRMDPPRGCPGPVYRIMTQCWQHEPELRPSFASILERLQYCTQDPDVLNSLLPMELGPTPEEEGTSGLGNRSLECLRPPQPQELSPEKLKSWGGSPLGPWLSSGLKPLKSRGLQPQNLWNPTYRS
Sequence of Tyrosine-protein kinase Lyn (Homo sapiens) (P07948 2-512 limits assumed): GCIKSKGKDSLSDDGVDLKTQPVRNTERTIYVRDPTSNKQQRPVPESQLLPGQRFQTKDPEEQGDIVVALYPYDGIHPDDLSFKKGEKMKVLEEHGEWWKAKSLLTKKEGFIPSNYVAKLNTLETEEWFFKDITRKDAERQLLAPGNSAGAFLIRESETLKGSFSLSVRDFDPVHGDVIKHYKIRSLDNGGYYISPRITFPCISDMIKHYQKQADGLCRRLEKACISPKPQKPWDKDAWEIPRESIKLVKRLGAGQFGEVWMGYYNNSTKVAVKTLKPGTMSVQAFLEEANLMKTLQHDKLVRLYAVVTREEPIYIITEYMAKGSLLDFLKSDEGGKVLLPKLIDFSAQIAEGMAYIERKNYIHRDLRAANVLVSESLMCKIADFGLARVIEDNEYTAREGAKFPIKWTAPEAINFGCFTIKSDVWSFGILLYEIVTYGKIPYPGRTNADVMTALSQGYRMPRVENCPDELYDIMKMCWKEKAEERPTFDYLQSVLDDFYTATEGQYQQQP

SMILES | inhibition [1] [%] | inhibition [2] [%] | inhibition [3] [%] | inhibition [4] [%] | inhibition [5] [%] | inhibition [6] [%] | inhibition [7] [%] | inhibition [8] [%] | inhibition [9] [%] | inhibition [10] [%]
Fc1ccc(-c2ncn(C3CCNCC3)c2-c2ccnc(Oc3ccc4c(c3)OCO4)n2)cc1 | 8.02 | 5.3 | 7.55 | 3.33 | 5.4 | 2.7 | 5.24 | 2.27 | 7.4 | 5.07
CS(=O)(=O)CCNCc1ccc(-c2ccc3ncnc(Nc4ccc(OCc5ccccc5)c(Br)c4)c3c2)o1 | 4.86 | 4.6 | 7.84 | 2.75 | 5.83 | 2.91 | 13.9 | 1.81 | 6.53 | 1.27
COc1cc2ncn(-c3cc(OCCc4ccccc4)c(C(N)=O)s3)c2cc1OC | 1.98 | 1.83 | 9.45 | 0.79 | 7.19 | 2.54 | 6.75 | 1.96 | 5.5 | 2.9
COC(=O)Nc1nc2ccc(Sc3ccc(NC(=O)Nc4cc(C(F)(F)F)ccc4F)cc3)cc2[nH]1 | -2.11 | 5.69 | 56.1 | 4.04 | 49.8 | -0.94 | 2.34 | 1.57 | 36.2 | 32.2
CN(C)CCCNc1nccc(-c2c(-c3ccc(F)cc3)nn3cc(C(F)(F)F)ccc23)n1 | 1.19 | 1.87 | 6.57 | 0.99 | 5.88 | 1.56 | 5.87 | 3.45 | 10.6 | 10.1
C[C@@H](Oc1cc(-n2cnc3ccc(OCC4CCN(C)CC4)cc32)sc1C(N)=O)c1ccccc1Cl | 10.3 | 5.95 | 17.7 | 4.21 | 13.8 | 1.86 | 5.73 | 2.19 | 9.62 | 41.5
CCc1nccc2c1nc(-c1nonc1N)n2CC | 6.1 | 3.82 | 6.26 | 1.19 | 2.71 | -0.98 | 0.92 | 2.04 | 2.39 | 1.31
NS(=O)(=O)c1ccc(N/N=C2\C(=O)Nc3ccc(-c4cnco4)cc32)cc1 | 3.37 | 3.33 | 11.1 | 1.68 | 8.81 | 1.31 | 8.19 | 6.22 | 2.64 | 4.18
COc1cc2ncn(-c3cc(OCc4cccs4)c(C(N)=O)s3)c2cc1OC | 7.14 | 4.29 | 22.6 | 2.41 | 19.3 | 3.4 | 10.7 | 8.19 | 13.4 | 4.86
COc1cc2ncn(-c3cc(OCc4ccccc4C(F)(F)F)c(C(C)=O)s3)c2cc1OC | 3.33 | 3.36 | 6.9 | 4.22 | 6.9 | -0.14 | 4.1 | 1.74 | 13.5 | 2.48
NC(=O)c1cc(-c2ccncc2)cc(-c2ccccc2)c1N | 6.16 | 11.7 | 48.8 | 10 | 43 | 1.28 | 3.16 | 0.99 | 3.43 | 2.46
O=C1NC(=O)C(c2cccc(Cl)c2)=C1Nc1ccc(Cl)c(C(=O)O)c1 | 2.96 | 3.89 | 4.02 | 2.44 | 3.42 | 1.12 | -0.64 | 1.38 | 3.65 | 2.04
COc1ccc2cc(-c3c(-c4ccncc4)nc(-c4ccc([S+](C)[O-])cc4C)n3C)ccc2c1 (stereo not given) | 2.92 | 2 | 21.4 | 0.52 | 16.8 | 0.82 | 9.89 | -1.42 | 3.32 | 0.94
CN(C)c1ccc2c(c1)/C(=C/Nc1ccc(S(N)(=O)=O)cc1)C(=O)N2 | 2.8 | 3.6 | 22.4 | 2.71 | 17.4 | 1.88 | 10.8 | -0.65 | 4.48 | 8.66
C#Cc1cccc(Nc2ncnc3ccc(OCCCCNCCS(C)(=O)=O)cc23)c1 | 28.5 | 7.93 | 26.9 | 5.05 | 21.8 | 2 | 5.14 | 3.29 | 8.4 | 1.86
O=C(NCC1CC1)c1ccc(-c2cccc(C(=O)NC3CC3)c2)cc1 | -0.6 | 0.78 | 1.7 | 0.33 | 2.4 | 0.92 | 3.13 | 5.94 | -2.79 | 6.72
CNC(=O)c1cncc(/C=C/c2c(C)cccc2C)c1 | -0.39 | 22.1 | 72.4 | 17.6 | 67.8 | -0.47 | 3.56 | -0.92 | 1.41 | 3.8

SMILES | inhibition [1] [%] | inhibition [2] [%] | inhibition [3] [%] | inhibition [4] [%] | inhibition [5] [%] | inhibition [6] [%] | inhibition [7] [%] | inhibition [8] [%] | inhibition [9] [%] | inhibition [10] [%]
O=C(Nc1n[nH]c2nc(-c3ccc(O)cc3)c(Br)cc12)C1CC1 | 91.6 | 9.57 | 16.2 | 6.94 | 13 | 1.7 | 8.16 | 4.98 | 10.9 | 4.48
CCc1cccc(CC)c1/C=C/c1cncc(C(=O)NC)c1 | 0.4 | 3.99 | 5.8 | 1.75 | 4.91 | -0.22 | 4.08 | -0.26 | 1.69 | 3.82
COc1cc(Nc2ncc3c(C)nc(-c4cccc(C(F)(F)F)c4)n3n2)cc(OC)c1OC | 4.56 | 8.46 | 27.6 | 5.92 | 21.9 | 1.71 | 4.47 | 8.25 | 9.19 | 3.85
c1ccc(Oc2ccc(Nc3ncc(-c4ccccc4)o3)cc2)cc1 | 1.13 | 3.36 | 2.98 | 1.38 | 2.09 | 0.19 | 0.42 | 1.79 | 7.6 | 1.27
Fc1ccc(-c2c(-c3ccncc3)nc3n2CCS3)cc1 | 1.53 | 2.47 | 6.12 | 1.33 | 3.93 | 1.44 | 1.51 | 3.45 | 0.39 | 4.78
O=C1Nc2ccccc2/C1=C/Nc1ccc(-n2cncn2)cc1 | 7.47 | 6.77 | 21.6 | 4.42 | 17.3 | 1.28 | 5.61 | 5.14 | 13.6 | 3.92
C[C@@H](Oc1cc(-n2cnc3ccc(OC4CCN(C)CC4)cc32)sc1C(N)=O)c1ccccc1Cl | 4.72 | 3.54 | 6.86 | 1.68 | 5.6 | 2.77 | 9.07 | 7.84 | 5.01 | 7.63
Cc1ccc(C(=O)NC(C)C)cc1-c1ccc(C(=O)NCC2CC2)cc1 | -1.83 | -2.52 | -1.28 | -1.84 | -0.78 | -1.23 | -0.29 | -2.98 | -5.28 | -2.44
NC(=O)c1ccc(Oc2nccc(-c3c(-c4ccc(F)cc4)ncn3C3CCNCC3)n2)cc1 | 4.14 | 4.17 | 5.34 | 1.86 | 4.92 | 3.18 | 6.79 | 13.2 | 8.14 | 3.97
Fc1ccc(-c2ncn(CCCN3CCOCC3)c2-c2ccncc2)cc1 | -2.09 | -0.59 | -0.14 | -1 | -0.37 | 0.24 | -0.01 | 3.89 | -1.62 | -0.13
CCS(=O)(=O)c1ccc(OC)c(Nc2ncc(-c3ccccc3Cl)o2)c1 | 0.98 | 3.85 | 18.6 | 3.61 | 14.8 | -0.83 | 9.17 | 0.15 | 3.68 | 4.75
COc1cc(Nc2ncc3c(C)nc(-c4cccc(Oc5ccccc5)c4)n3n2)cc(OC)c1OC | 3.54 | 3.39 | 4.7 | 1.89 | 3.75 | 1.36 | 1.57 | 1.11 | -0.18 | 1.49
CN1CCN(CCCNc2nc3ccc(Oc4ccc(NC(=O)Nc5cc(C(F)(F)F)ccc5F)cc4)cc3[nH]2)CC1 | -0.03 | 1.76 | 13.2 | 0.61 | 9.37 | 2.04 | 6.67 | 5.66 | 8.95 | 15
Fc1ccc(-c2ncn(C3CCNCC3)c2-c2ccnc(Oc3ccc(F)c(F)c3)n2)cc1 | 2.29 | 3.84 | 3.75 | 2.34 | 2.48 | 1.13 | 1.39 | 7.87 | 4.17 | 2.92
COc1ccc(C2=C(N3CCc4ccccc43)C(=O)NC2=O)cc1 | 5.38 | 6.92 | 6.95 | 5.2 | 5.98 | 1.96 | 1.78 | 6.5 | 7.87 | 2.97
Cc1ccc(NC(=O)c2ccoc2)cc1-c1ccc(C(=O)NCC2CC2)cc1 | 3.16 | 3.73 | 3.68 | 3.72 | 4.12 | 1.1 | 1.81 | 11.4 | 0.85 | 0.54
N#Cc1ccc(Oc2nccc(-c3c(-c4ccc(F)cc4)ncn3C3CCNCC3)n2)cc1 | 5.69 | 5.36 | 7.26 | 3.37 | 4.34 | 2.29 | 2.26 | 3.69 | 6.49 | 1.86
